D1 antagonist = Antagonist of Human D 1 Dopamine Receptor: qHTS; D(1A) dopamine receptor (Homo sapiens), P21728; HEK293 TREx D1 cells, calcium flux, dopamine EC80; stronger effect = lower value; activity change, negative = inhibition, % at 10 µM; hit rate 3.2% among 360,000; AID 504652, 2011; in the data active = activity change below about -30%; note: % is set by controls: 0 for no effect and ±100 for the full control effect
Target sequence (P21728 whole entry, looked up): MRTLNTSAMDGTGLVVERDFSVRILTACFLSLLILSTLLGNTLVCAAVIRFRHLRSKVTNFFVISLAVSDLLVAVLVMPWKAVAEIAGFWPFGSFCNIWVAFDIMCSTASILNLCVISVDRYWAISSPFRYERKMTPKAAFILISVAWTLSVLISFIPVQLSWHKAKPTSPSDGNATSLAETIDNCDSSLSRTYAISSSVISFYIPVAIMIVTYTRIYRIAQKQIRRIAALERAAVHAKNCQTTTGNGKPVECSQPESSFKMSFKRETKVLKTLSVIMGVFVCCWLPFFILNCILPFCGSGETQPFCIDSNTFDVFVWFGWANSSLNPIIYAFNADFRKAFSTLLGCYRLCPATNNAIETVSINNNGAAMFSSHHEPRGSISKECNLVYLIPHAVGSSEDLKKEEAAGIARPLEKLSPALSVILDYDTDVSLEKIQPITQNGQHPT
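Cells carrying a force-coupled, tetracycline-inducible human D1 receptor report calcium flux. Each well gets a 10 s baseline, compound with 180 s monitoring, then an EC80 dopamine stimulus with a second 180 s kinetic read.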
D1 PAM = Potentiators of Human D1 Dopamine Receptor: qHTS. D(1A) dopamine receptor (Homo sapiens), P21728. HEK293 TREx D1 cells, calcium flux, dopamine EC20 potentiation. potentiation, % at 10 µM. hit rate 0.036% among 360,000. AID 504651, 2011; in the data active = potentiation above about 30%; note: 0% is about no effect
D3 antag = qHTS of D3 Dopamine Receptor Antagonist: qHTS. hit rate 2.5% among 360,000. D(3) dopamine receptor (Homo sapiens), P35462. max response, negative = inhibition, %. D3R cells, DiscoveRx beta-arrestin luminescence, antagonist mode; stronger effect = lower value; in the data active = max response below about -50%; inconclusive = no clear call, values can overlap the other calls; note: % is set by controls: 0 for no effect and ±100 for the full control effect
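Cells plated overnight at 1500 cells/well, then exposed to library compounds with dopamine controls for 90 minutes at 37 degrees C. DiscoveRx reagent added for 30–60 minutes at room temperature; luminescence read, quantitative HTS format.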
D1 agonist = Allosteric Agonists of the Human D1 Dopamine Receptor: qHTS. D(1A) dopamine receptor (Homo sapiens), P21728. HEK293 T-REx D1 cells, calcium flux, agonist mode. activation, % at 2 µM. hit rate 1% among 360,000. AID 504660, 2011; in the data active = activation above about 30%; note: 0% is about no effect
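Inducible HEK293 T-REx D1 cells, force-coupled to calcium signalling, were plated at 4000 cells/well with tetracycline and held overnight at 30 C. After no-wash calcium dye loading, compound-evoked calcium rise over 180 s flagged agonists.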
D3 ag = qHTS of D3 Dopamine Receptor Agonist: qHTS; D(3) dopamine receptor (Homo sapiens), P35462; D3R DiscoveRx beta-arrestin cells, luminescence, 90 min; max activation, %; hit rate 0.58% among 410,000; AID 652048, 2013; in the data active = max activation above about 30%; note: 0% is about no effect
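Agonist-mode cell screen: cells plated at 1500/well and incubated overnight at 37 °C, then exposed to library compounds for 90 min at 37 °C. Detection reagent was added for 30–60 min at room temperature, and luminescence was read.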
* = called active by the depositor; ? = inconclusive; . = no result shown. Most compounds without a hit are left out; they make up all but 6% or so of the library.

SMILES	D1 antagonist	D1 PAM	D3 antag	D1 agonist	D3 ag
CCC(C)Sc1cccc(-c2nc3cc(C)ccn3c2NCc2ccccc2)c1 (configuration not stated)	-9.9	-3.5	39.2	0.5	76.7*
CCc1oc(C(=O)O)cc1COC	-7.2	1.4	15.3	0.5	0.3
COc1cc(C(=O)N2CCN(S(=O)(=O)c3ccc(C)cc3)CC2)ccc1OCC(=O)N1CCOCC1	.	.	-7.3	.	-4.3
O=C1COc2ccc(C(=O)COC(=O)c3ccc([N+](=O)[O-])cc3Cl)cc2N1	1.7	0.0	-24.4	2.7	-25.3
COc1ccc(NC(=O)CN2CCCC2)cc1	-1.7	-20.7	0.0	1.1	-1.8
O=S(=O)(NCc1ccc(F)cc1)c1ccc(Br)cc1Br	-32.2*	3.1	9.6	-1.4	1.4
COc1ccc(N=C2NC(=O)C(CC(=O)NCCc3ccc(OC)c(OC)c3)S2)cc1 (configuration not stated)	-38.1*	-0.2	-7.9	3.6	12.3
COc1ccc(-n2nc(C(=O)NCc3ccc(F)cc3)c3c4ccccc4n(C)c3c2=O)cc1	4.7	6.2	.	2.0	9.2
COc1cccc(NC(=O)N(Cc2cc3cc(C)cc(C)c3[nH]c2=O)CC2COCCO2)c1 (configuration not stated)	-31.7*	2.5	15.9	-0.4	11.0
COc1ccc(S(=O)(=O)NCc2ccc3c(c2)CCN3C(=O)c2ccc(C)cc2)cc1Cl	6.0	-5.5	.	5.0	-8.3
Cc1cc(C)c2c(=O)n3c(nc2c1)C(C)NC(=O)c1cccnc1-3 (configuration not stated)	.	.	-13.9	.	-4.0
O=C(Cn1c(=O)nc(-c2ccccc2)c2cc(Cl)ccc21)N1CCN(c2ccc(F)cc2)CC1	-8.1	1.6	.	-0.5	6.3
Cc1ccccc1S(=O)(=O)N1C(c2ccc(Cl)cc2)CC=C(C(=O)O)C1c1cccc(Cl)c1 (configuration not stated)	.	.	-23.4	.	1.1
CC(C)C[C@H]1COc2cc(N3CCC[C@H]3CO)ccc2S(=O)(=O)N1	.	.	0.0	.	-5.5
COc1ccc(C(=O)Nc2ccc3nc(SCC(=O)N(C)c4ccccc4)sc3c2)cc1	-2.9	4.1	.	32.0*	4.7
COc1ccc(OCC(=O)Nc2ccc3c(c2)nc(CCN2CCN(c4ccccn4)CC2)n3C)cc1	.	.	-9.8	.	13.9
CCn1c(C)[n+](CCOCC[n+]2c(C)n(CC)c3cc(Cl)c(Cl)cc32)c2cc(Cl)c(Cl)cc21	-47.9*	-4.5	-6.0	0.2	-14.0
CCc1ccc2occ(CC(=O)Nc3ccccc3C(F)(F)F)c2c1	10.5	-2.0	.	21.8	-10.0
CCOC(=O)c1c(-c2ccc(OC)cc2)csc1/N=C/C1=C(O)CCCC1=O	-11.4	-7.7	-2.1	36.7*	4.5
COc1ccc(N(CC(=O)Nc2c(C)n(C)n(-c3ccccc3)c2=O)S(=O)(=O)c2ccc(C)cc2)cc1OC	-11.0	3.7	-110.9*	1.4	5.0
COC(C[C@H]1O[C@H]1[C@H](O)[C@H](C)OCc1ccccc1)OC	8.9	-0.8	11.5	4.4	37.1*
O=c1cc(O)c(Cl)c[nH]1	.	.	.	.	6.0
Cc1ccc(-c2[nH]c3cc(C(N)=O)ccc3c(=O)c2O)cc1	-36.0*	-6.8	0.0	2.0	0.7
C/C(=N\NC(=O)c1cccc2ccccc12)c1ccccn1	-10.0	-3.0	-92.9*	13.1	-33.0
Cc1ccc(C(=O)Nc2nc(-c3ccc(F)cc3)cs2)o1	-47.6*	-6.1	15.4	2.3	-2.6
SMILES	D1 antagonist	D1 PAM	D3 antag	D1 agonist	D3 ag
CCC(C(=O)Nc1ccc(C(C)=O)cc1)n1cnc2nc3c(cc2c1=O)CCCC3 (configuration not stated)	-14.3	3.2	.	1.8	-8.9
O=C(CCCc1ccccc1)N1CCN(C2CCCCC2)CC1	10.0	8.1	-84.5*	2.1	-5.8
Cn1c(=O)c2cc(NC(=O)CCc3ccc4c(c3)OCO4)ccc2n1Cc1ccc(F)cc1	.	.	18.4	.	11.4
Cc1cc(CN(Nc2ccccc2)c2ccccc2)cc(C)n1	.	.	27.2	.	7.9
O=C1c2sc3nc4ccccc4n3c2C(=O)N1c1ccccc1Cl	-12.1	-0.3	-86.6*	3.9	-3.1
COC(=O)CN1C(c2ccc(Cl)cc2)=Nc2ccc(Cl)cc2C1c1ccccc1 (configuration not stated)	-6.2	-12.8	6.2	10.5	-2.4
O=C(NCc1ccco1)c1ccc2c(=O)n(CCC3=CCCCC3)c(=O)[nH]c2c1	0.6	-10.2	37.2	3.8	-2.3
O=C1CSC(=Nc2cccc(Cl)c2Cl)N1Cc1cccnc1	-34.8*	-4.2	14.2	3.7	-1.6
CCc1nc2ccc(C(=O)NC3CCN(Cc4ccccc4)CC3)cn2c1N(C)Cc1cc2ccccc2s1	.	.	-67.7*	.	-9.7
O=C1/C(=C/c2ccccc2)Nc2ccccc21	-10.7	-3.5	-24.7	50.0*	-17.4
Cn1c(=O)oc2cc(S(=O)(=O)N3CCCC(C(=O)NC4CCCc5ccccc54)C3)ccc21 (configuration not stated)	-13.1	-6.3	-21.7	3.9	0.1
CCCCC[C@@H](C)N1C[C@H](COCc2ccccc2)Oc2cc(N3CCC[C@@H]3COC)ccc2S1(=O)=O	.	.	45.8	.	8.8
N#Cc1c(-n2ncnc2-c2ccccc2Cl)sc2c1CCCCC2	-34.6*	3.1	.	0.0	5.1
COc1cc(OC)cc(-c2c(-c3cccs3)c3cc(-c4ccc(N(C)C)nc4)ccc3n2C)c1	.	-2.1	0.0	1.3	46.7*
CCc1nnc(NC(=O)c2ccc(S(=O)(=O)N(C)Cc3ccccc3)cc2)o1	-3.5	-2.8	-1.0	-0.2	-0.6
Cc1ccc2c(c1)/C(=N/OS(=O)(=O)c1ccccc1)CCS2	.	.	12.4	.	-1.5
CN1CCN(CCCNC(=O)c2ccc(/C=C3\Sc4ccccc4N(Cc4ccccc4F)C3=O)cc2)CC1	-30.4*	-9.2	16.4	19.4	-2.1
Cc1ccc(Oc2ncccc2C(=O)NCC(=O)O)cc1	-88.5*	-13.1	?	2.8	-6.9
COC(=O)c1ccccc1NC(=O)C1CCN(C(=O)c2ccc(OC)cc2)CC1	-33.2*	-13.2	20.2	1.2	0.8
CCCn1cnc2c(sc3nc4c(cc32)CSC(C)(C)C4)c1=O	-40.6*	-3.5	-20.8	3.0	-7.7
CCOC(=O)C1=CN(Cc2cccc(F)c2)S(=O)(=O)N(CC)C1c1ccc(C(F)(F)F)cc1 (configuration not stated)	.	.	-55.5*	.	-9.3
